About 83,000 compounds went through this panel and 20% of them were active in at least one assay; those are over-represented in the sample as a whole.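 Treatment: one concentration, 48 hours, 96-well format. Scoring: percent growth, with anything below 10 considered active.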 Values without a mark were called inactive. Activity calls are given as the source filed them.
Legend:
Assay in all cases: NCI-60 one-dose screen, 48 h (100 = growth as untreated, 0 = no growth, -100 = all killed)
Conditions in all cases: 10 µM unless noted
HCT-15 colon = tested on: HCT-15 colon
HT29 colon = tested on: HT29 colon
SNB-75 CNS = tested on: SNB-75 CNS
SNB-19 CNS = tested on: SNB-19 CNS
U251 CNS = tested on: U251 CNS
PC-3 prostate = tested on: PC-3 prostate
SK-MEL-5 melanoma = tested on: SK-MEL-5 melanoma
UACC-62 melanoma = tested on: UACC-62 melanoma
LOX IMVI melanoma = tested on: LOX IMVI melanoma
SK-MEL-28 melanoma = tested on: SK-MEL-28 melanoma

In the case of `COc1ccc(-c2csc(NC(=O)CSc3nc(-c4ccccc4)cc(=O)[nH]3)n2)cc1`, the growth (HCT-15 colon) is reported as 70.9%, the growth (HT29 colon) is reported as 85.9% and the growth (SNB-75 CNS) is reported as 82.3%. It also gave a growth (SNB-19 CNS) of 70.1%, a growth (U251 CNS) of 79.7% and a growth (PC-3 prostate) of 66.5%. The growth (SK-MEL-5 melanoma) was -16.5% (active), the growth (UACC-62 melanoma) was 58.7% and the growth (LOX IMVI melanoma) was 66%. The growth (SK-MEL-28 melanoma) was 90.6%.
In the case of `COc1cccc(/C=C/C(=O)c2cc3c(N)c(C(=O)Nc4ccccc4)sc3nc2C)c1`, the growth (HCT-15 colon) is reported as -35.1% (active), the growth (HT29 colon) is reported as -7.47% (active) and the growth (SNB-75 CNS) is reported as 3% (active). For the same compound, the growth (SNB-19 CNS) was -3.91% (active), the growth (U251 CNS) was -52.9% (active) and the growth (PC-3 prostate) was 41.7%. The growth (SK-MEL-5 melanoma) was 34.8%, the growth (UACC-62 melanoma) was 20.2% and the growth (LOX IMVI melanoma) was -83.2% (active). The growth (SK-MEL-28 melanoma) was 50.4%.
Work on `O=C(CSc1nnc2n1S(=O)(=O)c1ccccc1N2c1ccccc1)Nc1nc2ccc(F)cc2s1` yielded a growth (HCT-15 colon) of 104%, a growth (HT29 colon) of 104% and a growth (SNB-75 CNS) of 85.5%. It also gave a growth (SNB-19 CNS) of 99.6%, a growth (U251 CNS) of 103% and a growth (PC-3 prostate) of 89.5%. The growth (SK-MEL-5 melanoma) was 87.7%, the growth (UACC-62 melanoma) was 81.2% and the growth (LOX IMVI melanoma) was 85.8%. For the same compound, the growth (SK-MEL-28 melanoma) was 117%.
`N#C/C(=C\c1ccc(Br)cc1)n1nnc2ccc(F)cc21` was tested, and the growth (HCT-15 colon) was -18.2% (active), the growth (HT29 colon) was 3.64% (active) and the growth (SNB-75 CNS) was 0.279% (active). The growth (SNB-19 CNS) was 19.5%, the growth (U251 CNS) was 1.71% (active) and the growth (PC-3 prostate) was 7.5% (active). The growth (SK-MEL-5 melanoma) was 6.12% (active), the growth (UACC-62 melanoma) was -54.7% (active) and the growth (LOX IMVI melanoma) was -63.7% (active). For the same compound, the growth (SK-MEL-28 melanoma) was -5.29% (active).
`Cc1nnc(NC(=O)c2nc(S(=O)(=O)Cc3ccc(F)cc3)ncc2Cl)s1` gave a growth (HCT-15 colon) of 11.1%, a growth (HT29 colon) of 23.8% and a growth (SNB-75 CNS) of 79.3%. It also gave a growth (SNB-19 CNS) of 92.8%, a growth (U251 CNS) of 62.2% and a growth (PC-3 prostate) of 71.4%. For the same compound, the growth (SK-MEL-5 melanoma) was 98.9%, the growth (UACC-62 melanoma) was 19.8% and the growth (LOX IMVI melanoma) was 13.6%. It also gave a growth (SK-MEL-28 melanoma) of 50.5%.
`CN(C)c1ccc(/C=C/C(=O)c2ccc(-n3cc(CN4CCN(c5cc6c(cc5F)c(=O)c(C(=O)O)cn6C5CC5)CC4)nn3)cc2)cc1` was tested, and the growth (HCT-15 colon) was 63.4%, the growth (HT29 colon) was 28% and the growth (SNB-75 CNS) was 68.1%. It also gave a growth (SNB-19 CNS) of 31.6%, a growth (U251 CNS) of 16.5% and a growth (PC-3 prostate) of 57.4%. The growth (SK-MEL-5 melanoma) was 79%, the growth (UACC-62 melanoma) was 55.8% and the growth (LOX IMVI melanoma) was 20.3%. The growth (SK-MEL-28 melanoma) was 68%.
In the case of `CCOC(=O)c1ccc2[nH]c(O)c(C(=Nc3ccc(N(C)C(=O)CN4CCN(C)CC4)cc3)c3ccccc3)c2c1`, the growth (HCT-15 colon) is reported as -23.6% (active), the growth (HT29 colon) is reported as -33.8% (active) and the growth (SNB-75 CNS) is reported as -99.2% (active). For the same compound, the growth (SNB-19 CNS) was 2.34% (active), the growth (U251 CNS) was -86.4% (active) and the growth (PC-3 prostate) was 4.9% (active). The growth (SK-MEL-5 melanoma) was -94% (active), the growth (UACC-62 melanoma) was 17% and the growth (LOX IMVI melanoma) was -93.2% (active). The growth (SK-MEL-28 melanoma) was -11.9% (active).
In the case of `O=C(CSc1nc2ccc([N+](=O)[O-])cc2[nH]1)Nc1cccc(C(F)(F)F)c1`, the growth (HCT-15 colon) is reported as 23.5%, the growth (HT29 colon) is reported as 11.3% and the growth (SNB-75 CNS) is reported as 25.5%. The growth (SNB-19 CNS) was 15.2%, the growth (U251 CNS) was 16.4% and the growth (PC-3 prostate) was 9.66% (active). The growth (SK-MEL-5 melanoma) was -1.54% (active), the growth (UACC-62 melanoma) was 6.34% (active) and the growth (LOX IMVI melanoma) was 26.9%. The growth (SK-MEL-28 melanoma) was 22.2%.
`O=[N+]([O-])c1ccc(-c2nc(N3CCOCC3)c3c4c(sc3n2)CCCC4)cc1` showed a growth (HCT-15 colon) of 97.8%, a growth (HT29 colon) of 94.8% and a growth (SNB-75 CNS) of 76.6%. For the same compound, the growth (SNB-19 CNS) was 115%, the growth (U251 CNS) was 102% and the growth (PC-3 prostate) was 101%. For the same compound, the growth (SK-MEL-5 melanoma) was 94.1%, the growth (UACC-62 melanoma) was 85.1% and the growth (LOX IMVI melanoma) was 86%. For the same compound, the growth (SK-MEL-28 melanoma) was 111%.
Work on `O=C1c2c(c3c4ccccc4[nH]c3c3ccc4ccccc4c23)C(=O)N1CCN1CCCCC1` yielded a growth (HCT-15 colon) of 25%, a growth (HT29 colon) of 11.8% and a growth (SNB-75 CNS) of 52.6%. For the same compound, the growth (SNB-19 CNS) was 42.4%, the growth (U251 CNS) was 10.8% and the growth (PC-3 prostate) was 53.3%. It also gave a growth (SK-MEL-5 melanoma) of 55.4%, a growth (UACC-62 melanoma) of 42.8% and a growth (LOX IMVI melanoma) of 30.2%. The growth (SK-MEL-28 melanoma) was 98.1%.
With `CCCCCCNC(=O)Oc1ccc(/C(=C(/C)Cc2ccc(OC)cc2)c2ccc(OCCCN(C)C)cc2)cc1` the growth (HCT-15 colon) was -6.62% (active), the growth (HT29 colon) was -55.9% (active) and the growth (SNB-75 CNS) was 65.9%. For the same compound, the growth (SNB-19 CNS) was 45.7%, the growth (U251 CNS) was -46.7% (active) and the growth (PC-3 prostate) was 24.3%. For the same compound, the growth (SK-MEL-5 melanoma) was 6.74% (active), the growth (UACC-62 melanoma) was -25.1% (active) and the growth (LOX IMVI melanoma) was -60.5% (active). The growth (SK-MEL-28 melanoma) was -43.5% (active).
In the case of `O=C(OCc1ccc2cccc(O)c2n1)N1CCN(C(=O)c2cc3cc(F)ccc3[nH]2)CC1`, the growth (HCT-15 colon) is reported as -36.4% (active), the growth (HT29 colon) is reported as -70.4% (active) and the growth (SNB-75 CNS) is reported as -45.2% (active). The growth (SNB-19 CNS) was 47.1%, the growth (U251 CNS) was -87.2% (active) and the growth (PC-3 prostate) was -43.9% (active). For the same compound, the growth (SK-MEL-5 melanoma) was -79.6% (active), the growth (UACC-62 melanoma) was -93.8% (active) and the growth (LOX IMVI melanoma) was -91.8% (active). The growth (SK-MEL-28 melanoma) was -91.2% (active).
With `O=C(COc1ccc(-c2nc3ccccc3[nH]2)cc1)N=Nc1c(O)[nH]c2ccc(Cl)cc12` the growth (HCT-15 colon) was 93%, the growth (HT29 colon) was 41.2% and the growth (SNB-75 CNS) was 103%. For the same compound, the growth (SNB-19 CNS) was 56.5%, the growth (U251 CNS) was -45.1% (active) and the growth (PC-3 prostate) was 25.9%. It also gave a growth (SK-MEL-5 melanoma) of 94.9%, a growth (UACC-62 melanoma) of 100% and a growth (LOX IMVI melanoma) of 60.7%. For the same compound, the growth (SK-MEL-28 melanoma) was 108%.
`c1ccc(CNc2c3ccccc3nc3ccccc23)cc1` showed a growth (HCT-15 colon) of 24.6%, a growth (HT29 colon) of 19% and a growth (SNB-75 CNS) of 64.4%. The growth (SNB-19 CNS) was 39.4%, the growth (U251 CNS) was 38.5% and the growth (PC-3 prostate) was 37.2%. It also gave a growth (SK-MEL-5 melanoma) of 63.1%, a growth (UACC-62 melanoma) of 61% and a growth (LOX IMVI melanoma) of 19.8%. For the same compound, the growth (SK-MEL-28 melanoma) was 85.5%.
For `C#Cc1cccc(Nc2ncnc3ccc(-c4cncc(NS(C)(=O)=O)c4)cc23)c1`, the growth (HCT-15 colon) was 55.9%, the growth (HT29 colon) was 20.7% and the growth (SNB-75 CNS) was 30.6%. For the same compound, the growth (SNB-19 CNS) was 35.2%, the growth (U251 CNS) was 4.32% (active) and the growth (PC-3 prostate) was 26.8%. For the same compound, the growth (SK-MEL-5 melanoma) was -75.7% (active), the growth (UACC-62 melanoma) was 33.4% and the growth (LOX IMVI melanoma) was 7.21% (active). The growth (SK-MEL-28 melanoma) was 41.4%.
With `COc1cc2c(c(OC)c1OC)C(=O)CC(c1cccc(NC(=O)c3ccc(Br)cc3)c1)O2` (stereo not given) the growth (HCT-15 colon) was 29.8%, the growth (HT29 colon) was 46% and the growth (SNB-75 CNS) was 47.7%. For the same compound, the growth (SNB-19 CNS) was 64.6%, the growth (U251 CNS) was 42.2% and the growth (PC-3 prostate) was 20.9%. The growth (SK-MEL-5 melanoma) was 4.06% (active), the growth (UACC-62 melanoma) was 18.8% and the growth (LOX IMVI melanoma) was 43.3%. It also gave a growth (SK-MEL-28 melanoma) of 57%.

— PubChem BioAssay (NCI)
